Source: PubChem BioAssay
Calls of active or inactive are those of the source.

What was measured:
Albumin (Bos taurus) = Albumin (Bos taurus) (UniProt P02769); assay: compounds binding labelled BSA control protein – biochemical, small-molecule microarray, Alexa647 label, 635/667 nm fluorescence, artefact control for SMM control protein annotation, profiling panel (AID 1118); settings: BSA-A647 binding, fluorescence 635 nm, higher = more signal;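 also: score merges 667 nm emission intensity and signal-to-noise per printed compound spot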
[1] = probe aXIP binding to arrayed compounds – biochemical, NeuroSMM set, 635/667 nm fluorescence, primary screen (AID 1119); settings: small-molecule microarray, higher = more signal, called active from +8 up or from −8 down;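 also: probe is the protein aXip251-270 applied at 1 µg/mL to compound-printed slides; binding of probe to printed compounds measured as 667 nm fluorescence plus signal to noise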
[2] = probe aNOTCH3 binding on compound microarray – biochemical, small-molecule microarray, 635/667 nm fluorescence, primary screen (AID 1120); settings: higher = more signal;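 also: probe is a biotin-tagged antibody raised against NOTCH3 rather than NOTCH3 protein; score merges spot fluorescence near 667 nm with spot signal to noise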
[3] = probe aNOTCH2 binding on compound microarray – biochemical, small-molecule microarray, 635/667 nm fluorescence, primary screen (AID 1121); settings: higher = more signal;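 also: score merges feature fluorescence read at 667 nm with its signal to noise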
[4] = target: Carbonic anhydrase 2 (Homo sapiens) (UniProt P00918); assay: compounds binding carbonic anhydrase 2 – biochemical, small-molecule microarray, Alexa647-labelled CAII, profiling panel (AID 1122); settings: CAII-A647 binding fluorescence, higher = more signal
[5] = COS7 lysate on small-molecule microarray, probe aHis, 635 nm (AID 1123); settings: COS7 cell lysate, fluorescence, higher = more signal;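 also: z-score combines 667nm fluorescence intensity with signal-to-noise per printed compound spot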
[6] = probe aLAP1 signal on lysate-treated microarray – cell lysate, small-molecule microarray, COS7 lysate, primary screen (AID 1124); settings: probe aLAP1, fluorescence, higher = more signal;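 also: lysate comes from COS7 cells expressing LAP1 and is applied at 0.3 µg/mL; score merges spot fluorescence near 667 nm with signal-to-noise over triplicate slides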
Sam68 (KHDRBS1) = assay: compounds binding KHDRBS1 protein – biochemical, small-molecule microarray, 635 nm fluorescence, primary screen (AID 1125); settings: higher = more signal;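 also: score merges 667 nm channel intensity with signal to noise over triplicate slides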
[7] = test system: Chordin-like protein 2 (CHRDL2); assay: compounds binding chordin-like 2 – biochemical, small-molecule microarray, 635 nm fluorescence, primary screen (AID 1126); settings: fluorescence 635 nm, higher = more signal;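 also: printed compound slides probed with Chrdl2 protein at 4 µg/mL for 1 h at 4 C; score merges 667 nm emission intensity with signal to noise over three replicate slides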
[8] = target: Concanavalin-A (Canavalia ensiformis) (UniProt P02866); assay: compounds binding concanavalin A lectin – biochemical, small-molecule microarray, Alexa647 label, 635 nm, artefact control for SMM control protein annotation, primary screen (AID 1127); settings: ConA-A647 binding fluorescence, higher = more signal;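 also: z combines 667 nm emission intensity with signal-to-noise across three replicate slides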
[9] = compounds binding Alexa647 anti-His antibody – biochemical, small-molecule microarray, 635 nm fluorescence, artefact control for SMM control protein annotation, primary screen (AID 1128); settings: higher = more signal;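 also: score merges feature fluorescence with signal-to-noise for each printed compound spot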
[10] = test system: Human papillomavirus type 1a E7 protein (residues 1-88); assay: HPV1a E7 small-molecule binders, primary screen, biochemical, small-molecule microarray, residues 1-88, 635 nm (AID 1129); settings: small-molecule microarray binding, fluorescence 635 nm; higher = more signal
[11] = target: Focal adhesion kinase 1 (Homo sapiens) (UniProt Q05397); assay: PTK2 protein binding on printed compound slides – biochemical, small-molecule microarray, 635/667 nm fluorescence, BSA, DTT, primary screen (AID 1130); settings: 635 nm fluorescence, higher = more signal;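 also: composite of spot emission at 667 nm and signal to noise over triplicate slides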
[12] = test system: Fibrinogen (Alexa647-labelled); assay: Alexa647-fibrinogen binding to printed small molecules – biochemical, small-molecule microarray, 635/667 nm fluorescence, artefact control for SMM control-protein annotation, profiling panel (AID 1131); settings: fibrinogen-A647 binding fluorescence, higher = more signal;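 also: z-score merges 667 nm fluorescence with per-spot signal-to-noise over triplicate slides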
[13] = target: Follistatin (Homo sapiens) (UniProt P19883); assay: FST protein binding to printed compounds – biochemical, small-molecule microarray, 635/667 nm fluorescence, primary screen (AID 1132); settings: 635 nm fluorescence, higher = more signal
[14] = target: Fibroblast growth factor 2 (Homo sapiens) (UniProt P09038); assay: basic fibroblast growth factor binding to printed compounds – biochemical, small-molecule microarray, 635/667 nm fluorescence, primary screen (AID 1133); settings: FGF2, fluorescence 635/667, higher = more signal
[15] = JC-1 mitochondrial potential readout, lung cancer cells – cell-based, A549, JC-1 fluorescence, basal, 24 h, 100 nL, profiling panel (AID 1138); settings: higher = more signal;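 also: A549 lung adenocarcinoma cells under basal conditions with no added stimulus; test concentration not given here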
Lefty1 = Lefty1 protein binding to printed compounds – biochemical, small-molecule microarray, 635/667 nm fluorescence, primary screen (AID 1139); settings: fluorescence 635/667, higher = more signal
[16] = test system: wheat germ agglutinin (Triticum aestivum), Alexa647-labelled; assay: Alexa647-WGA lectin binding to printed small molecules – biochemical, small-molecule microarray, 635/667 nm fluorescence, artefact control for SMM control-protein annotation, profiling panel (AID 1140); settings: WGA-A647 binding, 635 nm fluorescence, higher = more signal;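 also: score merges 667 nm feature emission with signal to noise over triplicate slides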
[17] = target: Luciferin 4-monooxygenase (Photinus pyralis) (UniProt P08659); assay: inhibition of purified Photinus pyralis luciferase – biochemical, luminescence, purified enzyme, 2006 set, primary screen (AID 1141); settings: purified firefly luciferase, SteadyGlo luminescence, 30 min; higher = more signal, called active from +8 up or from −8 down;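 also: cell-free assay with purified firefly luciferase at 100 ng per well in PBS; test concentration not given here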
Sequence of Luciferin 4-monooxygenase (Photinus pyralis) (P08659 whole entry, looked up): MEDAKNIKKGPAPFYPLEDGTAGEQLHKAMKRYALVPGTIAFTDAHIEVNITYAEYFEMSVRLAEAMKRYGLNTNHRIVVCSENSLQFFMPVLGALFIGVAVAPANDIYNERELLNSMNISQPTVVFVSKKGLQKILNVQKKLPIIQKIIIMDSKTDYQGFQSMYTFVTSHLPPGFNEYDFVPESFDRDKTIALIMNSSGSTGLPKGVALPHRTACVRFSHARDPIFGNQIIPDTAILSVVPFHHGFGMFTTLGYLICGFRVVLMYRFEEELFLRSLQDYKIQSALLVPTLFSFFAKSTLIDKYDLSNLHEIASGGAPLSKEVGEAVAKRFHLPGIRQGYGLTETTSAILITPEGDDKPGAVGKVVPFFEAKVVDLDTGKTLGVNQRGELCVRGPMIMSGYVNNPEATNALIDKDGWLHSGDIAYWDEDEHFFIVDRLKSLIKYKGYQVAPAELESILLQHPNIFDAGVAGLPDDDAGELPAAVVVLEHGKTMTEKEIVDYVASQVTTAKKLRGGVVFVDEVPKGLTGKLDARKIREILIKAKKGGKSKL

Sequence of Concanavalin-A (Canavalia ensiformis) (P02866 whole entry, looked up): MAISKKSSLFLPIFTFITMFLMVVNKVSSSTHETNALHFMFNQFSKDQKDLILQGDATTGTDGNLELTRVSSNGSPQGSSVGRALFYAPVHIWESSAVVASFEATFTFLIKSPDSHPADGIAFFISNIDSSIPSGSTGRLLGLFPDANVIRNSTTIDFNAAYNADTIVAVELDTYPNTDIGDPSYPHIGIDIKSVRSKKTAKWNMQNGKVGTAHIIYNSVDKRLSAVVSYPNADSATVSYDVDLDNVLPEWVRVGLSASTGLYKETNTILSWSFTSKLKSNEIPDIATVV
Sequence of Fibroblast growth factor 2 (Homo sapiens) (P09038 whole entry, looked up): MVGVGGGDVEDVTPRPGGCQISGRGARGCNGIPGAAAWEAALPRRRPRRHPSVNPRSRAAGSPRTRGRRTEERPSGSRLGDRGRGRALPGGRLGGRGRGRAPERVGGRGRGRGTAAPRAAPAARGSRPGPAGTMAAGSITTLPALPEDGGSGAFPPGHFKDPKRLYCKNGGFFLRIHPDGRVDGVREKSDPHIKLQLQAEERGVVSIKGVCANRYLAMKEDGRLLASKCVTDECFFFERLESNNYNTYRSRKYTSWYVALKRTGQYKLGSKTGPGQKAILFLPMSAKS
Sequence of Follistatin (Homo sapiens) (P19883 whole entry, looked up): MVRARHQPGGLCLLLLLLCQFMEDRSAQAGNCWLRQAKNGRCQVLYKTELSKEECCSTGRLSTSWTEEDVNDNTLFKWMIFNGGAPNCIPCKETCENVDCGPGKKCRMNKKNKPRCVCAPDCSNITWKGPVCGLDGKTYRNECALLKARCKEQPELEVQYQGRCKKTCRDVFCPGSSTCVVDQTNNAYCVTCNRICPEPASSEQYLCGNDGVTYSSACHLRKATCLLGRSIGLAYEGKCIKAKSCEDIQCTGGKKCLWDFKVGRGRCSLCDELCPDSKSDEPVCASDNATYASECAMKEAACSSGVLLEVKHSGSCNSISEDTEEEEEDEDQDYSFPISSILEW
Sequence of Focal adhesion kinase 1 (Homo sapiens) (Q05397 whole entry, looked up): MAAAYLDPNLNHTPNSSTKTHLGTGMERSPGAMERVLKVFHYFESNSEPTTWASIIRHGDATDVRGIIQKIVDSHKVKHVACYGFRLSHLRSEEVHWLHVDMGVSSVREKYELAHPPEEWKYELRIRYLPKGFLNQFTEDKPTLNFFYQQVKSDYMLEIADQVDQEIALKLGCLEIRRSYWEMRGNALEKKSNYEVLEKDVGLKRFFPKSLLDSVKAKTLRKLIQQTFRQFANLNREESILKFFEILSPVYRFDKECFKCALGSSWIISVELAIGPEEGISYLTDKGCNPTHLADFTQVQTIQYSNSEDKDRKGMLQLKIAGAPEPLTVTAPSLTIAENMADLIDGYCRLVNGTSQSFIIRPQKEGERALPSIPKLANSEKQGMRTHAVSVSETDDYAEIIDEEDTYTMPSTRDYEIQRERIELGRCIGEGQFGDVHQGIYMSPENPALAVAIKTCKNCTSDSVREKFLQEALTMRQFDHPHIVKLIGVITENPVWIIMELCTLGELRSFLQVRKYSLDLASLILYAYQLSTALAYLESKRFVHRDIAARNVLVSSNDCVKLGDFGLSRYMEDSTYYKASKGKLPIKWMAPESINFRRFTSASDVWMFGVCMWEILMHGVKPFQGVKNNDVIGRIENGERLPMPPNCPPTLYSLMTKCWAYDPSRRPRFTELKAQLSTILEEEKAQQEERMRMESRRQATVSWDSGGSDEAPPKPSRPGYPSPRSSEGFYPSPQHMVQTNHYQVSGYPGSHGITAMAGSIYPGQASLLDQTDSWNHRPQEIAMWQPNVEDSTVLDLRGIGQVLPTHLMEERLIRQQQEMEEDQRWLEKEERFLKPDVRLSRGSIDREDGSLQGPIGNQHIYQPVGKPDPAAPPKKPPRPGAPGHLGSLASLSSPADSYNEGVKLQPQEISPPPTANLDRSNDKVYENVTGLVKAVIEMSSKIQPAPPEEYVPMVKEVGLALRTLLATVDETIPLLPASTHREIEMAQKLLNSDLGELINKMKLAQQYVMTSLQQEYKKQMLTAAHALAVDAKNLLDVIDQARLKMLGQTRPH
Sequence of Albumin (Bos taurus) (P02769 whole entry, looked up): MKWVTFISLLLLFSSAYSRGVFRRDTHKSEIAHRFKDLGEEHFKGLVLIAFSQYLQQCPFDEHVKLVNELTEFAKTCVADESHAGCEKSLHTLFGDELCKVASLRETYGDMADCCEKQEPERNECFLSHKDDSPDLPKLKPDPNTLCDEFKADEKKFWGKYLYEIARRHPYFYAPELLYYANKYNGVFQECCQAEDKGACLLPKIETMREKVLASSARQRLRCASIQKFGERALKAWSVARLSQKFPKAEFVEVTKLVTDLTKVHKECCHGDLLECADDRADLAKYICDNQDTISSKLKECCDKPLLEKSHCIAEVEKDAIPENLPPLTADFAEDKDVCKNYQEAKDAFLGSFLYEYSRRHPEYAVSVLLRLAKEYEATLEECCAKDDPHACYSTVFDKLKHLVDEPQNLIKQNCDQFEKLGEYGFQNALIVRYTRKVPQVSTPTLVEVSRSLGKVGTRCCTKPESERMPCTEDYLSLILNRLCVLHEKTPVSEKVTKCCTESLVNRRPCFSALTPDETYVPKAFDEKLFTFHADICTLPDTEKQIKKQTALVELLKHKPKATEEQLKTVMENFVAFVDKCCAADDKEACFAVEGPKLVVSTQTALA

Row | SMILES | composite z-score (Albumin (Bos taurus)) | composite Z-score [1] | composite z-score [2] | composite z-score [3] | composite z-score [4] | composite z-score [5] | composite z-score [6] | composite z-score (Sam68 (KHDRBS1)) | composite z-score [7] | composite z-score [8] | composite z-score [9] | composite z-score [10] | composite z-score [11] | composite z-score [12] | composite z-score [13] | composite z-score [14] | z-score [15] | composite z-score (Lefty1) | composite z-score [16] | z-score [17]
1 | CO[C@H]1O[C@H](CO)[C@@H](OC(=O)Nc2ccccc2)[C@H](OC(=O)Nc2ccc3c(c2)OCO3)[C@H]1OC(=O)Nc1ccc2c(c1)OCO2 | 0.06 | 0.219 (inactive) | 0.224 | -0.0289 | 0.599 | 2.14 | 0.294 | 1.29 | -0.494 | 1.18 | 1.75 | 1.19 | 2.04 | 0.172 | 0.612 | -0.0687 | 0.316 | 0.345 | 0.571 | -1.63 (inactive)
2 | CCOC(=O)C[C@H]1[C@H](OC(=O)c2cc3ccccc3oc2=O)[C@@H](NC(=O)c2ccccc2)c2cc(OCCCO)ccc2N1C(=O)Cc1ccc(OC)cc1 | -0.0029 | -0.0478 (inactive) | 0.0488 | -0.0578 | 0.467 | 0.257 | 0.324 | 0.382 | 0.357 | 0.773 | -0.657 | 0.345 | 0.5 | 0.465 | 0.856 | 0.948 | -0.42 | 0.584 | 0.247 | -0.243 (inactive)
3 | C#CCOc1ccc(C[C@H]2C(=O)O[C@H](Cc3ccccc3)[C@H](/C=C/C3CC3)N2CC#C)cc1 | -0.0855 | 0.319 (inactive) | -0.165 | -0.172 | 0.643 | -0.104 | 0.0683 | -0.0391 | 0.445 | -0.224 | -0.146 | 0.128 | 0.386 | 0.273 | -0.322 | -0.349 | 4.32 | -0.433 | -0.311 | -0.968 (inactive)
4 | COc1ccc(CCNC(=O)[C@@]2(Sc3ccc(C)cc3)CC(=O)N(Cc3ccccc3)[C@@H]2c2ccc(CO)cc2I)cc1 | -0.605 | -0.224 (inactive) | -0.289 | -0.2 | 0.377 | 0.666 | 2.03 | 0.247 | -0.974 | 0.508 | 1.06 | 0.408 | 0.0363 | -0.718 | -0.168 | -0.662 | 2.51 | -0.89 | -0.0265 | -0.707 (inactive)
5 | C=CCNC(=O)[C@@H]1[C@H]2C(=O)O[C@H](c3ccccc3)[C@H](c3ccccc3)N2[C@H](c2ccc(O)cc2)[C@@]12C(=O)Nc1ccccc12 | -0.989 | 0.0737 (inactive) | -0.246 | -0.22 | 0.55 | 1.12 | 0.324 | 0.502 | -0.939 | 0.516 | -0.391 | -0.227 | 0.394 | -0.0121 | 0.981 | 0.143 | 0.715 | 0.52 | 0.567 | -1.03 (inactive)
6 | COC(=O)C(CC#Cc1ccc2c(c1)[C@]1(C(=O)N2)[C@H](C(N)=O)[C@H]2C(=O)O[C@H](c3ccccc3)[C@H](c3ccccc3)N2[C@@H]1c1ccc(O)cc1)C(=O)OC | 0.201 | 0.0742 (inactive) | 0.122 | 0.0286 | 0.803 | 1.15 | 0.478 | -0.942 | -1.33 | -1.92 | 0.62 | -0.328 | 0.418 | -1.59 | -0.919 | -0.292 | -1.07 | -0.861 | -0.3 | -1.43 (inactive)
7 | CC(C)C(CO)N1C(=O)[C@@H]2C3C(=O)OCCC/C=C\[C@H]3OC23C=CCN(C(C)C)C(=O)[C@@H]13 (stereo not given in full) | -1.36 | 1.77 (inactive) | -0.214 | -0.168 | 0.865 | 1.37 | 1.95 | 0.879 | -1.5 | -0.341 | -1.74 | -0.809 | 0.0086 | -0.935 | -1.05 | -0.993 | 0.743 | -0.278 | -1.14 | -0.774 (inactive)
8 | COC(=O)C1=CC(c2ccc(CO)cc2)=CC(C2CC2)N(C)C=C1C(=O)OC (stereo not given) | 0.965 | 0.498 (inactive) | -0.0903 | -0.0617 | 0.874 | 1.73 | 0.969 | 0.862 | -0.73 | -0.0948 | 0.822 | -0.203 | 0.883 | 0.707 | -0.743 | -0.326 | 1.63 | -0.615 | 1.28 | -1.8 (inactive)
9 | O=C1O[C@@H](c2ccccc2)[C@@H](c2ccccc2)N2[C@@H](c3ccc(OCCO)cc3)[C@]3(C(=O)Nc4ccc(C#CC5(O)CCCCCC5)cc43)[C@@H](C(=O)NC[C@H](O)c3ccccc3)[C@H]12 | 0.879 | -0.363 (inactive) | 0.158 | 0.0278 | 0.695 | 1.56 | 2.16 | 1.32 | 0.127 | 1.17 | 2.14 | 1.08 | 0.745 | 0.407 | 1.23 | 0.505 | -0.482 | 0.783 | 1.09 | -1.77 (inactive)
10 | C=CC[C@@H](OC(=O)Nc1ccc(SC)cc1)c1ccc(OCCO)cc1 | -0.733 | 0.667 (inactive) | -0.267 | -0.179 | 0.758 | 1.99 | 0.105 | 0.655 | -2.01 | -0.264 | 2.42 | -0.0392 | -0.783 | -1.58 | -1.15 | -0.991 | 0.844 | -0.763 | -0.666 | -3.91 (inactive)
11 | CCOC(=O)C[C@H]1[C@H](OC(=O)c2ccc(C(=O)c3ccccc3)cc2)[C@@H](NC(=O)Cc2ccc(OC)cc2)c2cc(OCCCO)ccc2N1C(=O)Cc1ccc(OC)cc1 | 0.602 | -0.333 (inactive) | 0.0397 | -0.0505 | 0.0899 | 0.954 | 0.397 | 1.05 | -0.49 | 1.01 | 0.0446 | 1.07 | 0.551 | 0.729 | 0.295 | -0.078 | 2.88 | 0.607 | 0.855 | -0.927 (inactive)
